Measurements published in PubChem BioAssay (NCI).
Compounds without any hit were thinned out: in the full panel of roughly 83,000, 20% have a hit.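 Percent growth is the endpoint: 0 to 100 indicates growth inhibition (40 means 60% inhibition), 0 means no net growth, and negative values indicate cell death.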 The source made the active and inactive calls. Rule for the calls: active = growth percent below 10; inactive = the rest.

How the values were obtained:
Assay in all cases: NCI-60 one-dose screen, 48 h (100 = growth as untreated, 0 = no growth, -100 = all killed)
Settings in all cases: 10 µM unless noted
[1] = tested on: DU-145 prostate
[2] = tested on: K-562 leukemia
[3] = tested on: MALME-3M melanoma
[4] = tested on: MDA-MB-231 breast
[5] = tested on: RXF 393 renal
[6] = tested on: SF-268 CNS
[7] = tested on: SF-295 CNS
[8] = tested on: SF-539 CNS
[9] = tested on: UACC-257 melanoma
[10] = tested on: M14 melanoma
[11] = tested on: HCT-15 colon
[12] = tested on: HT29 colon
[13] = tested on: SNB-75 CNS
[14] = tested on: SNB-19 CNS
[15] = tested on: U251 CNS
[16] = tested on: PC-3 prostate
[17] = tested on: SK-MEL-5 melanoma
[18] = tested on: UACC-62 melanoma
[19] = tested on: LOX IMVI melanoma
[20] = tested on: SK-MEL-28 melanoma

Measured: growth

Cc1ccc(S(=O)(=O)N/N=C\c2cc(Cl)ccc2O)cc1
inactive: [1] 92.1% | [2] 82% | [3] 95.3% | [4] 93.8% | [5] 91% | [6] 94.7% | [7] 92.1% | [8] 76.6% | [9] 107% | [10] 96.2% | [11] 81.8% | [12] 103% | [13] 88.5% | [14] 86.2% | [15] 90.4% | [16] 93.6% | [17] 99.6% | [18] 106% | [19] 88.3% | [20] 98.3%

COc1cc2nc(Cl)nc(Nc3ccc(S(=O)(=O)Nc4nccs4)cc3)c2cc1OC
inactive: [1] 119% | [2] 115% | [3] 112% | [4] 109% | [5] 110% | [6] 109% | [7] 104% | [8] 85.9% | [9] 103% | [10] 100% | [11] 96.3% | [12] 117% | [13] 87.1% | [14] 102% | [15] 96.3% | [16] 91.6% | [17] 102% | [18] 96% | [19] 86.5% | [20] 115%

NC(=S)Nc1cccc(O)c1
inactive: [1] 121% | [2] 106% | [3] 102% | [4] 96.7% | [5] 120% | [6] 109% | [7] 100% | [8] 95.8% | [9] 92.9% | [10] 98.4% | [11] 88.3% | [12] 103% | [13] 83.8% | [14] 99.3% | [15] 95.5% | [16] 105% | [17] 106% | [18] 90.5% | [19] 87.8% | [20] 110%

Cn1cc2c(c1)-c1nc(Nc3ccccc3)ncc1CC2
inactive: [1] 56.5% | [2] 85.2% | [3] 95.3% | [4] 67.4% | [5] 62.4% | [6] 72.2% | [7] 84.3% | [8] 65.6% | [9] 89.7% | [10] 55% | [11] 45.9% | [12] 79.9% | [13] 75.7% | [14] 69.4% | [15] 59.7% | [16] 58.5% | [17] 73.2% | [18] 51.1% | [19] 49.6% | [20] 99.9%

NC(=S)N/N=C/Cc1ccccc1
inactive: [1] 110% | [2] 88.4% | [3] 119% | [4] 101% | [5] 103% | [6] 105% | [7] 97.7% | [8] 109% | [9] 59.7% | [10] 104% | [11] 87.4% | [12] 94.7% | [13] 110% | [14] 104% | [15] 98.4% | [16] 91.4% | [17] 107% | [18] 108% | [19] 73% | [20] 109%

C[C@@H]1N=C(c2ccc3ccccc3n2)Nc2nc3ccccn3c2C1=O
inactive: [1] 107% | [2] 102% | [3] 92.4% | [4] 79.4% | [5] 119% | [6] 101% | [7] 90.4% | [8] 86.7% | [9] 117% | [10] 105% | [11] 86.8% | [12] 115% | [13] 84.7% | [14] 91.2% | [15] 106% | [16] 96.8% | [17] 94.3% | [18] 90.1% | [19] 93% | [20] 112%

O=C(COc1ccc(/C=C2\Oc3ccccc3C2=O)cc1)Nc1nc2c(s1)CCCC2
inactive: [2] 20.9% | [3] 22.6% | [4] 22.2% | [7] 101% | [9] 104% | [10] 98.3% | [11] 89.7% | [12] 30.2% | [14] 83% | [16] 12.3% | [17] 103% | [18] 75.6% | [20] 117%
active: [1] -79.7% | [5] -5.41% | [6] -9.96% | [8] -95.7% | [13] -76.6% | [15] -44.4% | [19] -57.3%

FC(F)(F)c1cc(Nc2ccc3cc(OCCCN4CCOCC4)ccc3n2)ccc1Cl
active: [2] -27.3% | [4] -17.8% | [5] -0.217% | [7] -56.7% | [8] -0.973% | [11] -0.426% | [12] -50.3% | [15] -10.6% | [18] -29.7% | [19] -82.1%
inactive: [1] 47.6% | [3] 47.4% | [6] 46.9% | [9] 49.2% | [10] 19% | [13] 10.8% | [14] 41.1% | [16] 23.5% | [17] 64.4% | [20] 13.7%
